Laboratory results: PubChem BioAssay (NCI)
About 79,000 compounds went through this panel and 15% of them were active in at least one assay; those are over-represented in the sample as a whole. Rule as the data show it: active = growth inhibition above about 70%; inactive = the rest.

Tests used:
[1] = NCI Yeast Anticancer Drug Screen. Data for the rad50 strain (AID 155);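 also: 0% = growth of vehicle-only cultures of the same strain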; settings: S. cerevisiae rad50 strain growth inhibition; at 50.0 µM; active compounds read high
Method in brief: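 Yeast carrying a defined DNA repair defect were exposed to test compounds, and growth was compared with vehicle-treated controls to give percent inhibition.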

[2] = NCI Yeast Anticancer Drug Screen. Data for the mec2-1 strain (AID 157); settings: S. cerevisiae mec2-1 strain, at 50.0 µM, active compounds read high
Method in brief: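 Mutant yeast (mec2-1) grown with compound; growth inhibition relative to vehicle control reported.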

[3] = NCI Yeast Anticancer Drug Screen. Data for the sgs1 mgt1 strain (AID 161);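 also: 0% = growth of cultures given vehicle only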; settings: S. cerevisiae sgs1 mgt1 strain, at 50.0 µM, active compounds read high
Method in brief: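 Yeast cells carrying a defined DNA-repair defect were exposed to test compounds. Growth inhibition was measured relative to vehicle-treated controls.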

[4] = NCI Yeast Anticancer Drug Screen. Data for the cln2 rad14 strain (AID 165);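 also: 0% = growth equal to vehicle treated cultures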; settings: S. cerevisiae cln2 rad14 strain, at 50.0 µM, active compounds read high
Method in brief: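 Readout is yeast growth inhibition versus vehicle-treated controls, using a strain with cln2 and rad14 alterations exposed to compound.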

[5] = NCI Yeast Anticancer Drug Screen. Data for the bub3 strain (AID 167); settings: S. cerevisiae bub3 mutant strain, at 50.0 µM, active compounds read high
Method in brief: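 Compounds were applied to a genetically altered yeast strain carrying a cell-cycle control defect. Growth inhibition was scored against vehicle-treated controls.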

[6] = NCI Yeast Anticancer Drug Screen. Data for the mlh1 rad18 strain (AID 175); settings: S. cerevisiae mlh1 rad18 strain growth inhibition; at 50.0 µM; active compounds read high
Method in brief: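 Genetically defined yeast (DNA repair-deficient) exposed to compounds; growth inhibition determined relative to vehicle.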

Measured: growth inhibition

Cc1c(C)c(CN)c(C)c(C)c1CN
inactive: [1] -30.5% | [2] -47% | [3] -16.6% | [4] -24.2% | [5] -43.4% | [6] -31.7%

NC(=O)NNC(=O)c1nc[nH]c1[N+](=O)[O-]
inactive: [1] -24.2% | [2] -3.3% | [3] 11.6% | [4] -15.9% | [5] -18.2% | [6] -13.3%

COC(=O)C(C(=O)OC)C(Br)(OC(C)=O)OC(C)=O
inactive: [1] -8.95% | [2] 8.2% | [3] 4.55% | [4] 6.65% | [5] 11.1% | [6] -3.35%

CC(=O)CC(=O)Nc1cccc(C)c1
inactive: [1] -13.9% | [2] -15.7% | [3] 2.8% | [4] 5.3% | [5] 16.2% | [6] -5.65%

Cc1cc(N(CCC#N)CCC#N)ccc1N=Nc1cc(Cl)ccc1Cl
inactive: [1] 18.8% | [2] 16.8% | [3] -8.55% | [4] 13.2% | [5] 42% | [6] 16.6%

CC(C)(C)C1CCCC(=O)C1 (stereo unspecified)
inactive: [1] 8.3% | [2] -5.15% | [3] 3.5% | [4] 10.3% | [5] 6.85% | [6] 3.15%

c1ccc(C2(c3ccccc3)c3ccccc3-c3ccccc32)cc1
inactive: [1] -16.2% | [2] 17.4% | [3] 20.3% | [4] -17.9% | [5] -26.9% | [6] 2.2%

CCCCc1ccc2[n+](c1)C(C(=O)OCC)=PC2 (stereo unspecified)
inactive: [1] -18.1% | [2] -36.8% | [3] -21.4% | [4] -18.9% | [5] -19.9% | [6] -11.9%

COC(=O)C1=CC2C(C1)C1CC2C(OC(C)=O)C1N(C)C (stereo unspecified)
inactive: [1] 15.8% | [2] 6% | [3] -0.55% | [4] -31.8% | [5] 6.35% | [6] 17.4%

CC(C)c1ccc(OC(=O)N(c2ccccc2)c2ccccc2)cc1
inactive: [1] 12.4% | [2] 15% | [3] -5.35% | [4] 3.5% | [5] -1.6% | [6] -2.8%

Cc1nc2ccccc2c(=O)n1NC(=S)Nc1ccc(Cl)cc1
inactive: [1] 3.6% | [2] -31.2% | [3] 4.25% | [4] -23.6% | [5] -18.4% | [6] -14.9%

O=C(CC(=O)c1ccccc1)Nc1ccc(-c2nc3ccccc3c(=O)[nH]2)cc1
inactive: [1] 20.1% | [2] 10.5% | [3] 19.9% | [4] 1.9% | [5] 19.6% | [6] 27.7%

S=C(S)NC1CCN(Cc2ccccc2)CC1
inactive: [1] 56.4% | [2] 30.6% | [3] 49% | [4] 48% | [5] 61.5% | [6] 26.1%

COc1cc(CCl)c(OC)cc1Cl
inactive: [1] 8.6% | [2] 0.9% | [3] -1.4% | [4] -35.6% | [5] 13.6% | [6] -28.4%

C=CCNC(=O)c1ccc[n+](CC(=O)Nc2ccccc2)c1
inactive: [1] 1% | [2] -9.75% | [3] -1.1% | [4] 9.8% | [5] 2.3% | [6] -7.6%

Cc1noc(C)c1N=Nc1ccc2nonc2c1N
inactive: [1] -15.5% | [2] 7.6% | [3] -14.1% | [4] 16.5% | [5] 9.35% | [6] 3.05%

Cc1ccc(Nc2nc(C)c(C(=O)CC(=O)C(=O)Nc3c(C)cccc3C(C)(C)C)s2)cc1
inactive: [1] 14.2% | [2] -17.6% | [3] -0.4% | [4] -19.2% | [5] -1.05% | [6] 2.85%

Cc1nc(N)nc2c1ncn2CCO
inactive: [1] 14.6% | [2] 16.1% | [3] 9.6% | [4] -4.25% | [5] 24.9% | [6] 9.85%

C#CC(NC(C)(C)CC(C)(C)C)C(C)C (stereo unspecified)
inactive: [1] 31.1% | [2] 4.25% | [3] 0.55% | [4] 6.8% | [5] 4.1% | [6] 12.2%

NNc1nc2ccccc2[nH]1
inactive: [1] 16.6% | [2] -0.1% | [3] -34.9% | [4] -14.4% | [5] 8.9% | [6] 8.85%

CC1CCCCC(=O)N1 (stereo unspecified)
inactive: [1] 11.6% | [2] 13.4% | [3] 27.7% | [4] 5.1% | [5] 18.6% | [6] -1.35%

O=C(O)C1CC2C3CCC2C1C3=O (stereo unspecified)
inactive: [1] -8.8% | [2] -26.3% | [3] 23.1% | [4] 4.4% | [5] -2.8% | [6] -34.7%

Nc1nc2c3nc(Nc4ccccc4)sc3nc(=O)n2c2sc(Nc3ccccc3)nc12
inactive: [1] 1.85% | [2] 1.65% | [3] 2.75% | [4] -4.15% | [5] -20.3% | [6] 2.6%

O=c1[nH]ncn2nc3ccccc3c12
inactive: [1] 3% | [2] 10.2% | [3] -2.5% | [4] -53.1% | [5] -1.3% | [6] 8.15%

COC(=O)c1c([N+](=O)[O-])ncn1C1CC(OC(C)=O)C(COC(C)=O)O1 (stereo unspecified)
inactive: [1] 15.2% | [2] -4.9% | [3] -1.9% | [4] -30.8% | [5] -17.7% | [6] 5.25%

CN(Cc1cccc(Cl)c1)C(=O)NC(C)(C)C
inactive: [1] 2.85% | [2] -6.85% | [3] 15.8% | [4] 4.2% | [5] 14.6% | [6] 0.05%

C=C1C(=O)O[C@@H]2C(=O)[C@@H](C)[C@@H]3C=CC(=O)[C@@]3(C)[C@@H](OC(=O)/C(C)=C\C)[C@H]12
inactive: [1] -2.4% | [2] -14.3% | [3] 8.8% | [4] 10.7% | [5] 7.4% | [6] 27.1%

COc1ccc(NC(C)=O)cc1[N+](=O)[O-]
inactive: [1] -4.6% | [2] -7.7% | [3] -1.7% | [4] -13.3% | [5] -18.3% | [6] 6.15%

[Cl][Pt+2][Cl].[NH-]c1cccc(C(F)(F)F)c1.[NH-]c1cccc(C(F)(F)F)c1
inactive: [1] 2.1% | [2] 12.2% | [3] -6.35% | [4] 7.05% | [5] -22.8% | [6] -11.9%

CCCCCCOC(=O)CCCCCC1CCCCC1
inactive: [1] 3.15% | [2] -6.5% | [3] 2.3% | [4] -77.4% | [5] -6.05% | [6] -6.55%

CC(OC1CC(=O)CC2C(=O)C=CC(=O)C12)c1ccccc1 (stereo unspecified)
inactive: [1] 25.1% | [2] 21.8% | [3] 26.3% | [4] 20.6% | [5] 28.4% | [6] 26.3%

CC(=Nc1ccccc1)Nc1ccccc1
inactive: [1] -5.45% | [2] 3.3% | [3] 18.1% | [4] -20.6% | [5] 4.7% | [6] 48.1%

COC1CC(NC(C)=O)C2OC(c3ccccc3)OCC2O1 (stereo unspecified)
inactive: [1] 4.35% | [2] 11.2% | [3] -10.2% | [4] 6.1% | [5] -3.45% | [6] 4.45%

O=C(NO)Nc1ccc(Cl)cc1
inactive: [1] 12.2% | [2] 8.7% | [3] 2.95% | [4] -2.15% | [5] -9.2% | [6] 1.65%

O=C(O)CN1CCN(CC(=O)O)CCN(CC(=O)O)CCN(CC(=O)O)CC1
inactive: [1] -7.95% | [2] -0.55% | [3] 2.9% | [4] -17.6% | [5] 20.4% | [6] 21.6%

C[N+](C)(C)CC(=O)N/N=C(/Cc1cc(=O)oc2cc(O)ccc12)C(=O)Nc1ccc(Cl)cc1
inactive: [1] 7.35% | [2] -2.45% | [3] -11.3% | [4] -15.7% | [5] -19.8% | [6] -10.8%

Cc1cncc(C)c1P(=O)(O)O
inactive: [1] -10.3% | [2] -6.1% | [3] -9.05% | [4] -19.8% | [5] 3.55% | [6] 3.65%

CS/C(c1ccccc1)=[N+](/C)[O-]
inactive: [1] 42.6% | [2] 16.5% | [3] 17.3% | [4] -1% | [5] 24.6% | [6] 25.6%

CCC(=O)Oc1c2ccsc2c(OC(=O)CC)c2ccsc12
inactive: [1] 29.1% | [2] 6.6% | [3] 32.1% | [4] -3.2% | [5] 29.4% | [6] 13.7%

CCOC(=O)c1cc2cc(Cc3ccc4[nH]c(C(=O)OCC)cc4c3)ccc2[nH]1
inactive: [1] -12.8% | [2] -21.4% | [3] -26.2% | [4] -26.4% | [5] -32.2% | [6] -43.6%

C[C@]12CC[C@@H]3c4ccc(OS(C)(=O)=O)cc4CC[C@H]3[C@@H]1CC[C@@H]2OS(C)(=O)=O
inactive: [1] 30.6% | [2] -0.5% | [3] 22.8% | [4] 22.1% | [5] 10.8% | [6] 9.9%
